The record followed here is PubChem BioAssay (NCATS).

Records with an inconclusive call do not appear. Values without a mark were called inactive. Active and inactive are the calls of the source. The call rests on the fitted dose curve; in most records, active means well fitted cell-killing curve with a large enough effect; inconclusive means small, poorly fitted or top-dose-only effect; inactive means flat fitted curve, though single readings scatter.
Potency means the concentration at half of the fitted maximal effect.

A short description of one assay: qHTS of pediatric cancer cell lines to identify multiple opportunities for drug repurposing: Primary screen for TC32 cells (AID 1347089). Further: nearly all actives have a fitted effect of over 60% in size. On activity change, negative = cytotoxic: on the % scale 0 is the no-effect control and ±100 the full control effect. To be noted: TC32 Ewing sarcoma viability, CellTiter-Glo luminescence, 48 h; series mostly up to 45.8 µM; activity change, negative = cytotoxic: at the top concentration. Put shortly:
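In the primary qHTS, MIPE compounds were tested at 11 concentrations (0.78 nM to 46 µM) and NPC compounds at 8 (0.59 nM to 46 µM) on TC32 cells for 48 h. CellTiter-Glo luminescence gave viability.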
In general terms: In qHTS, concentration-response curves come from the screen itself.
With `CC(=O)O[C@]1(C(C)=O)CC[C@H]2[C@@H]3C=C(Cl)C4=CC(=O)CC[C@]4(C)[C@H]3CC[C@@]21C`, the “activity change, negative = cytotoxic” value was 12.2%.

In the case of `N=C(N)N1CCc2ccccc2C1`, the activity change, negative = cytotoxic was 1.67% [at 4.81 µM].

`O=C(NC1CCN(CCc2c[nH]c3ccccc23)CC1)c1ccccc1`: the “activity change, negative = cytotoxic” value is -3.31%.

In the case of `OC(C#CCN1CCCC1)(c1ccccc1)c1ccccc1`, the “activity change, negative = cytotoxic” value was 2.65%.

On to `CC(=O)Nc1ccc(OCC(O)CNC(C)C)cc1` (configuration not stated), for which the “activity change, negative = cytotoxic” value was 2.86%.

Take `CCCc1ncc(C[n+]2ccccc2C)c(N)n1`: the “activity change, negative = cytotoxic” value is 10.6%.

As for `COc1cc(N)c(Cl)cc1C(=O)NC1CCN(Cc2ccccc2)CC1`, the “activity change, negative = cytotoxic” value is 2.05%.

For the compound `CCN(CC)CCOC(=O)C1(c2ccccc2)CCCC1`, the “activity change, negative = cytotoxic” value was 15.9%.

Take `CCCCc1cc2ccccc2c(OCCN(C)C)n1`: the “activity change, negative = cytotoxic” value was -12.4%.

Turning to `C#C[C@]1(O)CC[C@H]2[C@@H]3[C@H](C)CC4=C(CCC(=O)C4)[C@H]3CC[C@@]21C`, the “activity change, negative = cytotoxic” value is 3.9%.

Take `CCN(CC)CCOC(=O)C(Cc1cccc2ccccc12)CC1CCCO1` (configuration not stated): the “activity change, negative = cytotoxic” value is -1.23%.

For the compound `N#CCC(=O)NN`, the “activity change, negative = cytotoxic” value is 17.1%.

Turning to `CC(C)(C)CC(C)(C)c1ccc(O)c(-n2nc3ccccc3n2)c1`, the “activity change, negative = cytotoxic” value is 13.6%.

As to `CCN1CCCC(OC(=O)C(c2ccccc2)c2ccccc2)C1` (configuration not stated), the “activity change, negative = cytotoxic” value was -8.28%.

Take `CO[C@H]1C=CO[C@@]2(C)Oc3c(C)c(O)c4c(O)c(c(/C=N/N5CCN(C)CC5)c(O)c4c3C2=O)NC(=O)/C(C)=C\C=C[C@H](C)[C@H](O)[C@@H](C)[C@@H](O)[C@@H](C)[C@H](OC(C)=O)[C@@H]1C`: the “activity change, negative = cytotoxic” value is 3.14%.

In the case of `Cc1cccc(C)c1NC(=O)CN1CCCCCC1`, the “activity change, negative = cytotoxic” value was 4.95%.

With `Cn1c(=O)c2[nH]c(Br)nc2n(C)c1=O`, the “activity change, negative = cytotoxic” value is 12.7%.

With `c1ccc(-c2nc[nH]c2-c2ccccc2)cc1`, the “activity change, negative = cytotoxic” value was 9.99%.

As for `COc1ccc(CN(CCN(C)C)c2ncccn2)cc1`, the “activity change, negative = cytotoxic” value was -4.88%.

Take `C[N+]1(CC2COC(c3ccccc3)(C3CCCCC3)O2)CCCCC1` (configuration not stated): the “activity change, negative = cytotoxic” value was 9.06%.

For the compound `CCCCCCCCCCCCCCCC(=O)O`, the “activity change, negative = cytotoxic” value was 15%.

Regarding `CN1CCN(c2cc3c(cc2F)c(=O)c(C(=O)O)cn3-c2ccc(F)cc2)CC1`, the “activity change, negative = cytotoxic” value was -0.525%.

Consider `O=C(O)P(=O)(O)O`, for which the “activity change, negative = cytotoxic” value was 3.34%.

Consider `FC(F)(F)C(F)(F)C(F)(F)C(F)(F)C(F)(F)C(F)(F)C(F)(F)C(F)(F)Br`, for which the “activity change, negative = cytotoxic” value was 1.07%.

On to `Cc1ccc(O)c([C@H](CCN(C(C)C)C(C)C)c2ccccc2)c1`, for which the “activity change, negative = cytotoxic” value is -6.26%.

On to `Cl/C(=C\n1cncn1)c1ccc(Cl)cc1Cl`, for which the “activity change, negative = cytotoxic” value is 21.1%.

On to `CC(C)(C)NCC(O)COc1cccc2c1C[C@H](O)[C@H](O)C2` (some centres not stated), for which the “activity change, negative = cytotoxic” value was 6.12%.

In the case of `Oc1c(Cl)cc(Cl)c(Cl)c1Cc1c(O)c(Cl)cc(Cl)c1Cl`, the Potency is 7.45 µM (active).

Consider `CC(=O)O[C@]1(C(C)=O)CC[C@H]2[C@@H]3C=C(C)C4=CC(=O)CC[C@]4(C)[C@H]3CC[C@@]21C`, for which the “activity change, negative = cytotoxic” value was 8.64%.

As for `Clc1cccc(C(c2ccc3nc[nH]c3c2)n2ccnc2)c1` (configuration not stated), the “activity change, negative = cytotoxic” value is 13.3%.

In the case of `Cc1cc2c(OCC(CNC(C)(C)C)OC(=O)c3ccccc3)cccc2[nH]1` (configuration not stated), the “activity change, negative = cytotoxic” value is 13.8%.

For `CCCCCCCCCCCCCC(=O)OC(C)C`, the “activity change, negative = cytotoxic” value is -0.96%.

`Cc1ccc(-c2ncc(Cl)cc2-c2ccc(S(C)(=O)=O)cc2)cn1`: the “activity change, negative = cytotoxic” value was 17.4%.

Regarding `CCOc1ccc(NC(C)=O)cc1`, the “activity change, negative = cytotoxic” value was -5.9%.

In the case of `COc1ccccc1N1CCN(CCCCNC(=O)c2ccc(-c3ccc(C(C)=O)cc3)cc2)CC1`, the “activity change, negative = cytotoxic” value is -18.5%.

Turning to `COc1ccc2c(c1)c1c3n2CCN(C)C3=NCC1`, the “activity change, negative = cytotoxic” value was 7.21%.

A short description of a further assay: qHTS of pediatric cancer cell lines to identify multiple opportunities for drug repurposing: Primary screen for DAOY cells (AID 1347090). Further: nearly all actives have a fitted effect of over 55% in size.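 On activity change, negative = cytotoxic: plate controls were DMSO for no effect and bortezomib for full effect.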 To be noted: DAOY medulloblastoma viability, CellTiter-Glo luminescence, 48 h; series mostly up to 46 µM; activity change, negative = cytotoxic: at the top concentration. Put shortly:
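Eight- or eleven-point concentration series, 48 h treatment at 37 degrees C in growth media; readout CellTiter-Glo luminescence. Potency and efficacy were taken from the concentration-response curves.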
`CC(=O)O[C@]1(C(C)=O)CC[C@H]2[C@@H]3C=C(Cl)C4=CC(=O)CC[C@]4(C)[C@H]3CC[C@@]21C`: the “activity change, negative = cytotoxic” value was 3.44%.

On to `N=C(N)N1CCc2ccccc2C1`, for which the activity change, negative = cytotoxic was -21.6% [at 4.84 µM].

On to `O=C(NC1CCN(CCc2c[nH]c3ccccc23)CC1)c1ccccc1`, for which the “activity change, negative = cytotoxic” value is 0.259%.

For the compound `OC(C#CCN1CCCC1)(c1ccccc1)c1ccccc1`, the “activity change, negative = cytotoxic” value was 3.48%.

As for `CC(=O)Nc1ccc(OCC(O)CNC(C)C)cc1` (configuration not stated), the “activity change, negative = cytotoxic” value was -23.5%.

On to `CCCc1ncc(C[n+]2ccccc2C)c(N)n1`, for which the “activity change, negative = cytotoxic” value is 0.158%.

On to `COc1cc(N)c(Cl)cc1C(=O)NC1CCN(Cc2ccccc2)CC1`, for which the “activity change, negative = cytotoxic” value is -3.57%.

With `CCN(CC)CCOC(=O)C1(c2ccccc2)CCCC1`, the “activity change, negative = cytotoxic” value was 1.47%.

Turning to `CCCCc1cc2ccccc2c(OCCN(C)C)n1`, the “activity change, negative = cytotoxic” value is -8.03%.

`C#C[C@]1(O)CC[C@H]2[C@@H]3[C@H](C)CC4=C(CCC(=O)C4)[C@H]3CC[C@@]21C`: the “activity change, negative = cytotoxic” value was 1.56%.

`CCN(CC)CCOC(=O)C(Cc1cccc2ccccc12)CC1CCCO1` (configuration not stated): the “activity change, negative = cytotoxic” value is -8.78%.

Take `N#CCC(=O)NN`: the “activity change, negative = cytotoxic” value was 4.95%.

Regarding `CC(C)(C)CC(C)(C)c1ccc(O)c(-n2nc3ccccc3n2)c1`, the “activity change, negative = cytotoxic” value was 10.6%.

Regarding `CCN1CCCC(OC(=O)C(c2ccccc2)c2ccccc2)C1` (configuration not stated), the “activity change, negative = cytotoxic” value was -1.55%.

In the case of `CO[C@H]1C=CO[C@@]2(C)Oc3c(C)c(O)c4c(O)c(c(/C=N/N5CCN(C)CC5)c(O)c4c3C2=O)NC(=O)/C(C)=C\C=C[C@H](C)[C@H](O)[C@@H](C)[C@@H](O)[C@@H](C)[C@H](OC(C)=O)[C@@H]1C`, the “activity change, negative = cytotoxic” value is -9.83%.

Regarding `Cc1cccc(C)c1NC(=O)CN1CCCCCC1`, the “activity change, negative = cytotoxic” value is 7.57%.

With `Cn1c(=O)c2[nH]c(Br)nc2n(C)c1=O`, the “activity change, negative = cytotoxic” value was -0.799%.

Regarding `c1ccc(-c2nc[nH]c2-c2ccccc2)cc1`, the “activity change, negative = cytotoxic” value is -8.69%.

On to `COc1ccc(CN(CCN(C)C)c2ncccn2)cc1`, for which the “activity change, negative = cytotoxic” value was 4.31%.

As for `C[N+]1(CC2COC(c3ccccc3)(C3CCCCC3)O2)CCCCC1` (configuration not stated), the “activity change, negative = cytotoxic” value is -1.63%.

For `CCCCCCCCCCCCCCCC(=O)O`, the “activity change, negative = cytotoxic” value was 5.85%.

On to `CN1CCN(c2cc3c(cc2F)c(=O)c(C(=O)O)cn3-c2ccc(F)cc2)CC1`, for which the “activity change, negative = cytotoxic” value was -7.66%.

As to `O=C(O)P(=O)(O)O`, the “activity change, negative = cytotoxic” value is 6.25%.

Take `FC(F)(F)C(F)(F)C(F)(F)C(F)(F)C(F)(F)C(F)(F)C(F)(F)C(F)(F)Br`: the “activity change, negative = cytotoxic” value was 9.09%.

Take `Cc1ccc(O)c([C@H](CCN(C(C)C)C(C)C)c2ccccc2)c1`: the “activity change, negative = cytotoxic” value is -2.66%.

Turning to `Cl/C(=C\n1cncn1)c1ccc(Cl)cc1Cl`, the “activity change, negative = cytotoxic” value is 7.63%.

`CC(C)(C)NCC(O)COc1cccc2c1C[C@H](O)[C@H](O)C2` (some centres not stated): the “activity change, negative = cytotoxic” value was 6.93%.

As for `Oc1c(Cl)cc(Cl)c(Cl)c1Cc1c(O)c(Cl)cc(Cl)c1Cl`, the Potency is 8.41 µM (active).

Take `CC(=O)O[C@]1(C(C)=O)CC[C@H]2[C@@H]3C=C(C)C4=CC(=O)CC[C@]4(C)[C@H]3CC[C@@]21C`: the “activity change, negative = cytotoxic” value is 6.6%.

With `Clc1cccc(C(c2ccc3nc[nH]c3c2)n2ccnc2)c1` (configuration not stated), the “activity change, negative = cytotoxic” value was 4%.

As to `Cc1cc2c(OCC(CNC(C)(C)C)OC(=O)c3ccccc3)cccc2[nH]1` (configuration not stated), the “activity change, negative = cytotoxic” value was 4.74%.

On to `CCCCCCCCCCCCCC(=O)OC(C)C`, for which the “activity change, negative = cytotoxic” value is 14.3%.

Regarding `Cc1ccc(-c2ncc(Cl)cc2-c2ccc(S(C)(=O)=O)cc2)cn1`, the “activity change, negative = cytotoxic” value is 10.2%.

As for `CCOc1ccc(NC(C)=O)cc1`, the “activity change, negative = cytotoxic” value was -15.3%.

Consider `COc1ccccc1N1CCN(CCCCNC(=O)c2ccc(-c3ccc(C(C)=O)cc3)cc2)CC1`, for which the “activity change, negative = cytotoxic” value was -9.36%.

On to `COc1ccc2c(c1)c1c3n2CCN(C)C3=NCC1`, for which the “activity change, negative = cytotoxic” value is 3.35%.
